# According to PubChem BioAssay (NCATS):
# Where “and” joins values, the source holds several entries; their conditions need not be identical. Equal entries are not always repeated. Inconclusive results are not listed. Calls of active or inactive are those of the source. The call rests on the fitted dose curve; in most records, active means well fitted inhibition curve with a large enough effect; inconclusive means small, poorly fitted or top-dose-only effect; inactive means flat fitted curve, though single readings scatter.
# Test system: KB-3-1
# Test: Cytotoxic Profiling of Annotated Libraries Using Quantitative High-Throughput Screening (AID 1296008); further: nearly all actives have a fitted effect of over 60% in size
# Details: Five cell lines viability, CellTiter-Glo ATP luminescence, 48-72 h; max response: stronger effect = lower value
# Method in brief: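 Compounds were pin-transferred onto cells and incubated 48 or 72 hr at 37 degree Celsius, 95% humidity. CellTiter-Glo was added, plates sat 10 min at room temperature, then ATP-coupled luminescence was imaged as the viability read-out.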
# On the % scale 0 is the no-effect control and ±100 the full control effect; potency means the concentration at half of the fitted maximal effect.
Structure (SMILES),max response,Potency
c1ccc2c(c1)Sc1ccccc1N2CCN1CCCC1,-12.7% (inactive),–
C=C1C(CCl)(CCl)C2(Cl)C(Cl)C(Cl)C1(Cl)C2(Cl)Cl (configuration not stated),3.52% (inactive),–
C=C(C)C1CC=C(C)CC1 (configuration not stated),7.51% (inactive),–
COc1cc(C)c(/C=C/C(C)=C/C=C/C(C)=C/C(=O)O)c(C)c1C,-4.57% (inactive),–
C[C@H](O)CN(C)C,10.7% (inactive),–
Cc1c(Cl)cccc1Nc1ncccc1C(=O)O,2.98% (inactive),–
O=C(NCCNCC(O)COc1ccc(O)cc1)N1CCOCC1 (configuration not stated),1.66% (inactive),–
CC(C)=CCC/C(C)=C/C=C/C(C)=C/C=C/C(C)=C/C=C/C=C(C)/C=C/C=C(C)/C=C/C=C(\C)CCC=C(C)C,-16.3% (inactive),–
COc1ccc(-c2noc(CC(=O)O)c2-c2ccc(OC)cc2)cc1,2.01% (inactive),–
CC/C=C\C/C=C\C/C=C\CCCCCCCC(=O)O,-1.86% (inactive),–
CN[C@@H]1[C@@H](O[C@H]2O[C@H](CO)[C@@H](N)[C@H](O)[C@H]2O)O[C@H]2C[C@@H](N)[C@@H](O[C@H]3[C@H](O)[C@@H](O)[C@H](N)C[C@@H]3N)O[C@@H]2[C@@H]1O,9.56% (inactive),–
O=C1N=C2SCCN2C(=O)C1Cc1ccc(Cl)cc1 (configuration not stated),-9% (inactive),–
O=S(=O)(O)CC(S)CS (configuration not stated),3.44% (inactive),–
CN=C1C=CC(=C(c2ccc(N(C)C)cc2)c2ccc(N(C)C)cc2)C=C1,–,7.31 µM (active)
CO/N=C(\C(=O)N[C@@H]1C(=O)N2C(C(=O)[O-])=C(C[n+]3ccc(N)n3CCO)CS[C@H]12)c1csc(N)n1,5.24% (inactive),–
CCC(C(=O)NC(N)=O)c1ccccc1 (configuration not stated),4% (inactive),–
C[C@@H]1C/C=C/C=C/C=C/C=C/[C@H](O[C@@H]2O[C@H](C)[C@@H](O)[C@H](N)[C@@H]2O)C[C@@H]2O[C@](O)(C[C@@H](O)C[C@H]3O[C@@H]3/C=C/C(=O)O1)C[C@H](O)[C@H]2C(=O)O,3.94% (inactive),–
CNC(=O)c1c(I)c(C(=O)NCC(=O)Nc2c(I)c(C(=O)O)c(I)c(C(=O)NCCO)c2I)c(I)c(N(C)C(C)=O)c1I,10% (inactive),–
CO/N=C(\C(=O)N[C@@H]1C(=O)N2C(C(=O)O)=C(CSc3nc(C)c(CC(=O)O)s3)CS[C@H]12)c1csc(N)n1,2.01% (inactive),–

Structure (SMILES),max response,Potency
Cc1c(N)nc([C@H](CC(N)=O)NC[C@H](N)C(N)=O)nc1C(=O)N[C@H](C(=O)N[C@H](C)[C@@H](O)[C@H](C)C(=O)N[C@H](C(=O)NCCc1nc(-c2nc(C(=O)NCCCCN=C(N)N)cs2)cs1)[C@@H](C)O)[C@@H](O[C@@H]1O[C@@H](CO)[C@@H](O)[C@H](O)[C@@H]1O[C@H]1O[C@H](CO)[C@@H](O)[C@H](OC(N)=O)[C@@H]1O)c1cnc[nH]1,-6.52% (inactive) and -5.98% (inactive),–
C=C[C@]1(C)C[C@@H](OC(=O)CSCCN(CC)CC)[C@]2(C)[C@H](C)CC[C@]3(CCC(=O)[C@H]32)[C@@H](C)[C@@H]1O,-8.95% (inactive),–
C#C[C@]1(O)CC[C@@H]2[C@H]3CCC4=CC(=O)CC[C@H]4[C@H]3C(=C)C[C@@]21CC,1.8% (inactive),–
COc1ccc(C(=O)c2ccc(C)cc2)c(O)c1,4.04% (inactive),–
CCN(CC)CCOC[C@H]1O[C@@H](O)[C@H](OCCN(CC)CC)[C@@H](O)[C@@H]1O,8.48% (inactive),–
CC(=C\c1ccccc1)/C=C1/SC(=S)N(CC(=O)O)C1=O,3.64% (inactive),–
c1ccc(-n2cnnn2)cc1,0.0496% (inactive),–
Oc1ccc(Cl)c2c1CCC2,-14.4% (inactive),–
C[C@H]1[C@@H](OC(=O)CCC(=O)O)O[C@@H]2OC3(C)CC[C@H]4[C@H](C)CC[C@@H]1[C@@]24OO3,–,16.4 µM (active)
C[C@@H]1C[C@H]2[C@@H]3C[C@H](F)C4=CC(=O)C=C[C@]4(C)[C@@]3(Cl)[C@@H](O)C[C@]2(C)[C@H]1C(=O)COC(=O)C(C)(C)C,41.6% (inactive),–
O=c1n(CC2CO2)c(=O)n(CC2CO2)c(=O)n1CC1CO1 (configuration not stated),23% (inactive),–
Cc1cc(C(=O)NCCc2ccc(S(=O)(=O)NC(=O)NN3CCCCCC3)cc2)no1,8.89% (inactive),–
CN1CCc2c(c3ccccc3n2Cc2ccccc2)C1,8.09% (inactive),–
NC(=S)N=Nc1ccc(NN=C(N)N)cc1,-12.2% (inactive),–
CCCc1nc(C(C)(C)O)c(C(=O)OCc2oc(=O)oc2C)n1Cc1ccc(-c2ccccc2-c2nn[nH]n2)cc1,-0.562% (inactive),–
CN1CCCC(CN2c3ccccc3Sc3ccccc32)C1 (configuration not stated),-10.2% (inactive),–
CC(C)CCC[C@@H](C)[C@H]1CC(=O)C2=C3CC[C@H]4C[C@@H](O)CC[C@]4(C)[C@H]3CC[C@@]21C,-6.65% (inactive),–
CC(C)CN(C[C@@H](O)[C@H](Cc1ccccc1)NC(=O)O[C@@H]1CCOC1)S(=O)(=O)c1ccc(N)cc1,0.899% (inactive),–
